# Screens: PubChem BioAssay, National Center for Advancing Translational Sciences (NCATS)
# L3MBTL1 inh = blocks human L3MBTL1 | Q9Y468 | AlphaScreen L3MBTL1–H3K9me1 peptide binding | Potency, µM (highest dose often 57.1 µM), without a hit: at the top dose activity, negative = inhibition, most hits filed as inhibitors | hit rate 0.66% among 230,000 | AID 485360; note: % is set by controls: 0 for no effect and ±100 for the full control effect; nearly all actives have a fitted effect of over 60% in size
#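 L3MBTL1 50 nM + b-AHA-H3(1-15)K9me1 75 nM, 30 min RT; compound added, 30 min RT; streptavidin donor/Ni-chelate acceptor beads 10 ug/mL each final, 30 min RT dark; AlphaScreen read.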
# HP1b chromo inh = inhibitors of HP1-beta chromodomain binding to methylated histone tails; AlphaScreen HP1-beta / biotin-H3K9me3 peptide binding; Potency, µM (series often up to 114 µM), for the others: top-dose activity change, negative = inhibition, hits mostly inhibitors; hit rate 0.56% among 390,000; note: nearly all actives have a fitted effect of over 70% in size
#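 Compound inhibition of the preformed complex between 50 nM HP1-beta and 50 nM biotinylated H3K9me3 peptide was read by AlphaScreen. Buffer was PBS pH 7.4 with 0.01% Tween-20. Incubations ran 30 min at room temperature, with 10 ug/mL donor/acceptor beads.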
# BAZ2B inh = inhibitors of human BAZ2B bromodomain; Potency, µM (series often up to 114 µM), for inactives: at the highest dose activity change, negative = inhibition, hits mostly inhibitors; hit rate 4.4% among 360,000; Q9UIF8; AlphaScreen BAZ2B-H3K14Ac peptide displacement; AID 504333; note: % is set by controls: 0 for no effect and ±100 for the full control effect; nearly all actives have a fitted effect of over 60% in size
#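 AlphaScreen displacement of biotin-H3(5-23)K14Ac peptide (50 nM final) from BAZ2B (50 nM final) in PBS pH 7.4, 0.01% Tween-20; complex preformed 30 min RT, then compounds (top 110 uM) 30 min RT, beads 20 min dark.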
# Sfp inh = blocks B. subtilis Sfp PPTase activity; Q9F4F7; Biochemical Sfp PPTase activity, qHTS; Potency, µM, without a hit: largest response in the series, negative = inhibition, usual class: inhibitors; hit rate 3.5% among 310,000;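 note: the enzyme is Sfp with the accession as filed and its product quenches rhodamine fluorescence; 0% = enzyme reaction without inhibitor and -100% = no enzyme wells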
#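 Buffer: 50 mM Hepes-Na pH 7.6, 10 mM MgCl2, 0.01% Nonidet P-40, 0.01% BSA. Enzyme 15 nM, pre-exposed to compound 15 min; substrates then added and fluorescence change tracked over 30 min.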
# JMJD2A Tudor = JMJD2A Tudor domain (human) inhibition; Potency, µM (highest dose often 114 µM), inactives show top-dose activity change, negative = inhibition, hits mostly inhibitors; hit rate 4.4% among 390,000; AlphaScreen JMJD2A-Tudor / H3K4me3 peptide binding; note: % is set by controls: 0 for no effect and ±100 for the full control effect; nearly all actives have a fitted effect of over 50% in size
# G9a block = inhibitors of human histone lysine methyltransferase G9a; Q96KQ7; G9a H3K9 monomethylation, AlphaScreen, 2 h; Potency, µM (titrated, usually from 102 µM), without a hit: top-dose activity, negative = inhibition, hits mostly inhibitors; hit rate 8.8% among 350,000; note: % is set by controls: 0 for no effect and ±100 for the full control effect; nearly all actives have a fitted effect of over 75% in size
#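 Chemiluminescent proximity detection of H3K9 monomethylation, read after 10 min bead incubation in the dark. Reaction: 20 nM G9a, 500 nM biotin-H3K9 peptide, 20 uM SAM cofactor, 2 h, room temperature, following 15 min enzyme-compound preincubation.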
# Numbers without * were called inactive; ? = inconclusive; / = no result given; ! = a repeat was not active; [ ] = remark or other dose. Most compounds without a hit are left out; they make up all but 12% or so of the library. Calls come from the whole dose curve; as a rule, active = well fitted curve in the direction sought with a large enough effect; inconclusive = small, poorly fitted or top-dose-only effect, or another doubt; inactive = no such curve, though single readings can be large; an effect the other way counts as inactive or inconclusive. Potency is the fitted concentration of half-maximal effect.
SMILES,L3MBTL1 inh,HP1b chromo inh,BAZ2B inh,Sfp inh,JMJD2A Tudor,G9a block
S=C(NCCN1CCOCC1)Nc1ccc(-c2nc3ccccc3[nH]2)cc1,-5.9%,7.8%,-25.6%,-8.8%,-18.1%,44.7µM*
CC(=O)c1ccc(NC(=O)c2cc(C3CC3)nc3c2c(C)nn3-c2ccc(C)cc2)cc1,/,36.6%,9.4%[57.1 µM],/,-4.9%,-3.0%[59 µM]
O=C(O)C/C=C(\NC(=O)OCc1ccccc1)C(=O)OCc1ccccc1,/,71.7%,/,79.4µM*,17.9%,50.1µM*
COc1ccc(NC(C)=O)cc1NS(=O)(=O)c1cn(C)c(=O)n(C)c1=O,2.1%,44.5%,79.4µM*,14.4%,-9.9%,-9.4%
CCN(CC)/[N+]([O-])=N/Oc1cc(O/N=[N+](\[O-])N(C)C)c([N+](=O)[O-])cc1[N+](=O)[O-],/,-5.3%,/,-20.4%,?,/
CCC(Cc1ccccc1)NC(=O)CN(C)S(=O)(=O)c1ccc2c(c1)c(=O)n(C)c(=O)n2C (stereo not drawn),/,34.7%,9.4%,14.5%,-7.8%,44.7µM*
COC1CCCN(Cc2nc(Cc3ccccc3F)no2)C1 (stereo not drawn),2.5%,37.2%,-16.0%,26.2%,-12.0%,4.9%
O=C1C=CC(=O)C(C2=C3C(=O)N(CCc4ccccc4)CC(=O)N3CCC2)=C1,-10.6%,6.31µM*,50.1µM*,1µM*,3.16µM*,1.26µM*
O=C(CN1CCN(c2ccccc2F)CC1)c1ccc(O)cc1O,/,12.4%[57 µM],-29.2%,9.7%,-23.4%,-28.2%
CCCC(=O)OCc1cnc(C)c2oc(=O)c(C(=O)Nc3ccc(F)cc3C)cc12,/,5.4%,-1.5%,/,-16.9%,1.1%[59 µM]
C=CC[C@@H](Cc1ccc(F)cc1)C(=O)OC[C@@H]1CCCN1C(=O)[C@@H](CC=C)CC(=O)N(CCO)Cc1ccccc1,-5.4%,10.7%,/,/,-28.9%,/
NC(=NC1C2CC3CC(C2)CC1C3)Nc1ccc(I)cc1 (stereo not drawn),/,/,/,28.5%,/,28.2µM*!
OCCN(Cc1ccccc1)c1ncnc2sccc12,/,24.0%,0.6%,9.7%,-7.1%,-8.3%
O=C(Cc1ccc(-n2cccc2)cc1)N1CCN(c2ccccc2F)CC1,-22.6%,?,50.1µM*,-0.4%,35.5µM*,50.1µM*
N#Cc1cc2c(nc1SCc1cccnc1)CCCCC2,/,27.7%,6.9%,79.4µM*,-6.4%,3.3%[59 µM]
COc1cccc(C(=O)N2CCN(Cc3ccco3)CC2)c1OC,2.6%,?,-36.8%,-22.6%,?,-0.3%[59 µM]
O=C(Cc1ccc(Cl)cc1)c1c(O)cc(O)cc1O,/,/,/,-15.8%,/,/
COC(=O)c1oc2ccc(Br)cc2c1NC(=O)CCN1CCOCC1,0.9%,19.4%,-3.0%,13.3%,-12.0%,-21.1%
COc1ccccc1N1CCN(S(=O)(=O)c2c(C)sc3ncn(CC(=O)Nc4ccc(C(F)(F)F)cc4)c(=O)c23)CC1,/,36.2%,2.1%,/,7.8%,-1.4%[59 µM]
C(=N\Nc1nc2ccccc2[nH]1)/c1cccs1,-21.1%,14.8%,-2.5%,-18.6%,-26.0%,-36.4%
CCOc1ccc(NC(=O)c2ccc(NCC(=O)N3CCCCCC3)cc2)cc1,15.1%,47.7%,-0.1%,13.9%,-7.6%,25.1µM*
C/C(=N\NC(=O)C(N)=O)c1cccc([N+](=O)[O-])c1,5.4%,33.1%,?,-19.9%,?,?
CCC(C)(C)NC(=O)c1ccc2c(c1)OCCO2,0.7%,22.5%,-3.4%,14.7%,7.9%,-0.1%
Cc1ccc2nsnc2c1NC(=O)c1ccc(-c2cc(Cl)ccc2Cl)o1,-0.6%,43.5%,?,28.2µM*,-15.6%,?
Cc1ccc(C(=S)NCS(=O)(=O)c2ccc(C)cc2)cc1,0.7%,-10.2%,?,?,?,39.8µM*
CCCc1nc(SCC(=O)NCc2ccco2)c2c(=O)n(C)c(=O)n(C)c2n1,0.8%,25.1%,0.6%,-0.1%,-23.6%,44.7µM*
